Reference: PubChem BioAssay (NCATS)
Results filed as inconclusive are left out. Calls of active or inactive are those of the source. Unless noted, the call rests on the fitted dose curve; in most records, active means well fitted curve in the direction sought with a large enough effect; inconclusive means small, poorly fitted or top-dose-only effect, or another doubt; inactive means no such curve, though single readings can be large; an effect the other way counts as inactive or inconclusive.

Columns and labels:
[1] = biological target: Glucocorticoid receptor (Homo sapiens) (UniProt P04150); experiment: GR-GFP Redistribution (AID 450;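 active means compounds whose dose series gives a full or clear partial fitted curve of increased nuclear translocation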; further: potency means the concentration at half of the fitted maximal effect); settings: U2OS GR-GFP nuclear translocation, laser cytometry, 2 h
[2] = biological target: Glucocorticoid receptor (Homo sapiens) (UniProt P04150); experiment: GR-EFC Redistribution (AID 451; calls by dose curve; further: potency means the concentration at half of the fitted maximal effect); settings: CHO-K1 GR-EFC translocation, beta-gal luminescence, 2 h
Procedure, shortened: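 Translocation of GR-ED fusion to nuclear EA restores b-gal, read by luminescence after 1 h room-temperature detection. Engineered CHO-K1 biosensor cells, 1,000/well, exposed 2 h at 37 C to titrations up to 46 uM final.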

[3] = biological target: 3',5'-cyclic-AMP phosphodiesterase 4B (Homo sapiens) (UniProt Q07343); experiment: qHTS Assay for Inhibitors of PDE-IV (AID 607; active means well fitted activation curve with a large enough effect in the main read-out, with a control signal flat, not every such curve was filed as active; further: % of control where 0% means no effect); settings: HEK293 ACTOne CNG channel cells, membrane potential fluorescence; series mostly up to 22.9 µM
Procedure, shortened: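 The readout is membrane depolarisation from a cAMP-sensing CNG channel, detected with a potential dye at ex 535/em 590. Cells were HEK293-derived (endogenous PDE-IV) at 1000 cells/well, titrated up to 22.9 uM final.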

[4] = Cell Viability - N2a (AID 540); settings: N2a mouse neuroblastoma cell viability; activity change, negative = cytotoxicity: at 92.2 µM (top of the series);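 further: cells exposed to compound for 40 h at 37 °C; nearly all actives have a fitted effect of over 45% in size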; further: potency means the concentration at half of the fitted maximal effect;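 on activity change, negative = cytotoxicity: plate controls were DMSO alone for no effect and tamoxifen control for full effect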
Procedure, shortened: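 Cytotoxicity was scored as loss of cellular ATP in N2a cells, a mouse neuroblastoma line. Compounds are applied in a qHTS concentration series for 40 hr at 37 °C.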

[5] = Cell Viability - NIH 3T3 (AID 541); settings: NIH 3T3 cell viability, qHTS; activity change, negative = cytotoxicity: at 92.2 µM (top of the series);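 further: cells exposed to compound for 40 hours; plate controls were DMSO alone for no effect and tamoxifen positive control for full effect; nearly all actives have a fitted effect of over 25% in size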
Procedure, shortened: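 Cells seeded at 1000/well, rested 5 hr at 37 °C, then dosed and incubated 40 hr at 37 °C. CellTiter-Glo added, 20 min room temperature, luminescence read. AC50 by Hill fit.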

[6] = Cell Viability - HUV-EC-C (AID 542); settings: HUV-EC-C endothelial cell viability, qHTS; series mostly up to 92.2 µM;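 further: cells exposed to compound for 40 hours; nearly all actives have a fitted effect of over 35% in size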; further: potency means the concentration at half of the fitted maximal effect; on activity change, negative = cytotoxicity: on the % scale 0 is the no-effect control and ±100 the full control effect
Procedure, shortened: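 Cells were seeded at 1000 per well and incubated 5 hr at 37 °C before compound addition. After 40 hr at 37 °C, CellTiter-Glo reagent was added for 20 min and luminescence read. AC50 values came from Hill-equation modelling.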

[7] = Cell Viability - H-4-II-E (AID 543); settings: H-4-II-E rat hepatoma viability; series mostly up to 92.2 µM;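 further: cells exposed to compound for 40 hours; nearly all actives have a fitted effect of over 35% in size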; further: potency means the concentration at half of the fitted maximal effect
Procedure, shortened: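 Cells seeded at 1500 per well and rested 5 hr; compounds added; 40 hr incubation at 37 °C; CellTiter-Glo added, 20 min at room temperature; luminescence read. Hill-equation fits gave AC50.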

[8] = Cell Viability - SH-SY5Y (AID 544); settings: SH-SY5Y neuroblastoma cell viability; viability change, negative = cytotoxic: at 92.2 µM (top of the series);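 further: cells exposed to compound for 40 hours; 0% = DMSO alone and -100% = 100 µM tamoxifen; nearly all actives have a fitted effect of over 55% in size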
Procedure, shortened: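 Cells were plated at 1500 per well and allowed 5 hr at 37 °C. Compounds were added across a concentration range and incubated 40 hr at 37 °C. CellTiter-Glo was added for 20 min at room temperature before luminescence reading.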

[9] = Cell Viability - Renal Proximal Tubule (AID 545); settings: renal proximal tubule cells viability, primary cells of rat origin; activity change, negative = cytotoxicity: at 91.7 µM (top of the series);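 further: cells exposed to compound for 40 hours; 0% = DMSO only and -100% = 100 µM tamoxifen; nearly all actives have a fitted effect of over 40% in size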
Procedure, shortened: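 Luminescent ATP signal (CellTiter-Glo) served as the viability read-out after 40 hr compound exposure of freshly isolated rat proximal tubule cells at 37 °C. Concentration-dependent ATP loss was fitted with the Hill equation to give AC50.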

[10] = Cell Viability - Mesenchymal (AID 546); settings: mesenchymal cells viability, qHTS; activity change, negative = cytotoxicity: at 91.7 µM (top of the series);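 further: cells exposed to compound for 40 hours before reading; 0% = DMSO only and -100% = 100 µM tamoxifen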
Procedure, shortened: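 CellTiter-Glo luminescence (intracellular ATP, 20 min room temperature) after 40 hr compound exposure at 37 °C of 1000 glomerulus-derived human kidney mesenchymal cells/well; AC50 values obtained by fitting qHTS concentration-response data to the Hill equation.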

[11] = Cellular Toxicity (caspase-3) Mesangial (AID 660); settings: mesangial cells; Potency: caspase-3 activation; series mostly up to 91.7 µM;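 further: combined caspase 3 and 7 activity read by Caspase-Glo luminescence; cells exposed to compound for 16 h before the caspase read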
Procedure, shortened: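 Seed cells derived from normal human renal glomeruli, incubate 5 h, add compounds across concentrations and incubate 16 h at 37 °C. Caspase 3/7 activation is then quantified by luciferase light, with AC50 derived by Hill modeling.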

[12] = Cellular Toxicity (caspase-3) SK-N-SH (AID 661); settings: SK-N-SH caspase-3 activation, qHTS; series mostly up to 91.7 µM;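 further: cells exposed to compound for 16 hours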; further: potency means the concentration at half of the fitted maximal effect
Procedure, shortened: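 Cells were seeded and incubated 5 hr at 37 °C, dosed with compound over a concentration range for 16 hr, then given Caspase-Glo 3/7 reagent for 1 hr at room temperature before luminescence reading.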

[13] = Cellular Toxicity (caspase-3) HepG2 (AID 654); settings: HepG2 caspase-3 activation, luminescence; series mostly up to 92.2 µM;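 further: cells exposed to compound for 16 hours before reading; 0% = DMSO alone and 100% = caspase signal from 100 µM tamoxifen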
Procedure, shortened: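 Caspase 3/7 activation in HepG2 is measured as rising luminescence after a 16 hr treatment at 37 °C. Values are scaled between DMSO basal and 100 uM tamoxifen, and AC50 is fitted with the Hill equation.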

[14] = Cellular Toxicity (caspase-3) Jurkat (AID 655); settings: Jurkat caspase-3 activation, luminescence; series mostly up to 92.2 µM;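 further: cells exposed to compound for 16 h at 37 °C before reading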
Procedure, shortened: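 5000 Jurkat cells/well; compound 16 hr, 37 °C; Caspase-Glo 3/7 added, 20 min RT; luminescence read. Norm: DMSO = 0%, tamoxifen 100 uM = 100%. AC50, Hill model.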

[15] = Cellular Toxicity (caspase-3) HUV-EC-C (AID 656); settings: HUV-EC-C cells, caspase-3 activation (apoptosis), vehicle = 0, 100 µM tamoxifen = 100%; series mostly up to 92.2 µM;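 further: 0% = DMSO basal and 100% = 100 µM tamoxifen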
Procedure, shortened: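 qHTS; HUV-EC-C, 1000 cells/well; 5 hr settle, 16 hr cmpd, 37°C; Caspase-Glo 3/7, 20 min RT; luminescence. Norm: DMSO = 0%, tamoxifen 100 uM = 100%. Hill-fit AC50.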

[16] = Cellular Toxicity (caspase-3) SHSY5Y (AID 657); settings: SH-SY5Y caspase-3 activation, DMSO zero, 10 µM staurosporine = 100%; series mostly up to 91.7 µM;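 further: cells exposed to compound for 16 hours at 37 °C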
Procedure, shortened: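 qHTS, SH-SY5Y, 1500 cells/well, 5 h pre-incubation 37 °C; compound 16 h 37 °C; Caspase-Glo 3/7 1 h RT; luminescence. Norm.: DMSO = 0, 10 uM staurosporine = 100%. Hill fit → AC50.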

[17] = Cellular Toxicity (caspase-3) BJ (AID 658); settings: BJ fibroblasts, luminescence, normalized: DMSO 0%, staurosporine 100%; series mostly up to 91.7 µM;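 further: cells exposed to compound for 16 hours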
Procedure, shortened: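 Caspase-Glo 3/7 luminescence, read 1 hr after reagent at room temperature, in normal BJ fibroblasts exposed 16 hours at 37 °C. AC50 values from Hill-equation concentration-response, scaled between DMSO basal and 10 uM staurosporine as 100%.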

[18] = Cellular Toxicity (caspase-3) MRC-5 (AID 659); settings: MRC-5 cells, luminescence, normalized: DMSO 0%, 10 µM staurosporine 100%; series mostly up to 91.7 µM
Procedure, shortened: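 Luminescent Caspase-Glo 3/7 read-out (1 h, room temperature) after a 16 h, 37 °C compound exposure of MRC-5 lung fibroblasts at 1500 cells/well. Concentration-response AC50 from Hill equation; 0% DMSO, 100% 10 uM staurosporine.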

[19] = biological target: Mitogen-activated protein kinase 10 (Mus musculus) (UniProt Q61831); experiment: JNK3 AlphaScreen Assay (AID 530; active means well fitted curve in either direction with a large enough effect, not every such curve was filed as active;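 further: kinase came from lysate of stimulated human HepG2 cells; signal reports phosphorylation of biotinylated GST-cJun 1-79 at Ser73 with 10 µM ATP; on the % scale 0 is the no-effect control and ±100 the full control effect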); settings: JNK3 lysate, c-Jun phosphorylation; series mostly up to 57.1 µM
Procedure, shortened: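 qHTS titrations with 15 min compound pre-incubation before adding ATP (10 uM final). Read-out: AlphaScreen of Ser73-phosphorylated biotin-GST-cJun using HepG2 lysate JNK3 activated by IL-1β and TNFα.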

Sequence of Glucocorticoid receptor (Homo sapiens) (P04150 whole entry, looked up, the tested form may be a part): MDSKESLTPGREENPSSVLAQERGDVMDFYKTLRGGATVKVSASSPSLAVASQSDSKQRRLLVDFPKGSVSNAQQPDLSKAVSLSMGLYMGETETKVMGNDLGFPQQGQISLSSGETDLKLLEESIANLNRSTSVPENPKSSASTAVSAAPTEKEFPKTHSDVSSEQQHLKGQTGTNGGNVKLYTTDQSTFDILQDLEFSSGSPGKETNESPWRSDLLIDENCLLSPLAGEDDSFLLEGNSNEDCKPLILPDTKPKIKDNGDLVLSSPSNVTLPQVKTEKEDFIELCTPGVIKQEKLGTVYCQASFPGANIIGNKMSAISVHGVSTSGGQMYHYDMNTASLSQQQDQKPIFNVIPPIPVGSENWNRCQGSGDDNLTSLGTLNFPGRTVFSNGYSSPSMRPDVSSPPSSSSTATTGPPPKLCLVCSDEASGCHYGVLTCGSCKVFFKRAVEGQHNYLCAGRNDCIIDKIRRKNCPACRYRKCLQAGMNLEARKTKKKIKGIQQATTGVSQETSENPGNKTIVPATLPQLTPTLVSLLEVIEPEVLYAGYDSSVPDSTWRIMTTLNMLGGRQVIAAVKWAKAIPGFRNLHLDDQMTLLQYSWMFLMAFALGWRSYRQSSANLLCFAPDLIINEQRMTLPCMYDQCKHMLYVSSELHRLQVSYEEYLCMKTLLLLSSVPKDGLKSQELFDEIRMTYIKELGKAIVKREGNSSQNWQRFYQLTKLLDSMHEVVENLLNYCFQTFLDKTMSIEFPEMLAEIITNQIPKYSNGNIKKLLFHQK
Sequence of 3',5'-cyclic-AMP phosphodiesterase 4B (Homo sapiens) (Q07343 whole entry, looked up): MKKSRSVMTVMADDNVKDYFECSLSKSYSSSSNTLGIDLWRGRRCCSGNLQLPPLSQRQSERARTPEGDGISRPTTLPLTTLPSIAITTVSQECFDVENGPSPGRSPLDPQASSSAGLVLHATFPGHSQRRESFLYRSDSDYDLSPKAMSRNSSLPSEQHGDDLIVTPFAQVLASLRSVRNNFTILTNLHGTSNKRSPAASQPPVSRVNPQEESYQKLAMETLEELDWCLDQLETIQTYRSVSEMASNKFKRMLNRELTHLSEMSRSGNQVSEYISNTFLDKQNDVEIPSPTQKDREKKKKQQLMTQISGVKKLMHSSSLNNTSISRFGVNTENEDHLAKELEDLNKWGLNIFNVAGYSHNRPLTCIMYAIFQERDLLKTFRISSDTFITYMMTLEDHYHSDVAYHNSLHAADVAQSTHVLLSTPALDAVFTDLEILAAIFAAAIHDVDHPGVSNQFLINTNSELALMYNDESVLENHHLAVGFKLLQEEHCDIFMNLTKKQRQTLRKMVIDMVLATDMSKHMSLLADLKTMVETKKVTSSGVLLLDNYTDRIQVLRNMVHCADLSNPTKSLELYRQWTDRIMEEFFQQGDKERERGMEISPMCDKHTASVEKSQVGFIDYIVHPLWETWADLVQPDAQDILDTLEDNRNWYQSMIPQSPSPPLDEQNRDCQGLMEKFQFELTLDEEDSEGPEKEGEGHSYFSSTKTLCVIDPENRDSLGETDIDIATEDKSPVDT

O=C(c1cc(O)c(O)c([N+](=O)[O-])c1)c1ccccc1F
inactive: Potency [1] > 46 µM | Potency [2] > 46 µM | outcome [3]

N=C1N=C(N)c2cc3ccccc3cc21
active: activity change, negative = cytotoxicity [4] -112% | activity change, negative = cytotoxicity [5] -134% | Potency [6] 50.1 µM | Potency [7] 31.6 µM | viability change, negative = cytotoxic [8] -99% | activity change, negative = cytotoxicity [9] -85.8% | activity change, negative = cytotoxicity [10] -91.8% | Potency [12] 31.6 µM
inactive: Potency [11]

NCCO
inactive: Potency [4] | Potency [5] | Potency [6] | Potency [7] | activity change, negative = cytotoxicity [9] -3.73% | Potency [10] | Potency [13] | Potency [14] | outcome [15] | outcome [16] | outcome [17] | outcome [18] | Potency [11] | Potency [12]

O=c1cc(-c2ccccc2)oc2ccccc12
inactive: Potency [4] | Potency [6] | Potency [8] | Potency [13] | Potency [14] | outcome [15] | outcome [16] | outcome [17] | outcome [18] | Potency [11] | Potency [12]

O=C1CN(/N=C/c2ccc([N+](=O)[O-])o2)C(=O)N1
inactive: Potency [19] | Potency [6] | Potency [10] | Potency [13] | Potency [14] | outcome [15] | outcome [16] | outcome [17] | outcome [18] | Potency [11] | Potency [12]
active: Potency [4] 31.6 µM | activity change, negative = cytotoxicity [5] -97.7%

COc1ccccc1N1CCN(CCN(C(=O)c2ccc(I)cc2)c2ccccn2)CC1
inactive: Potency [1] > 46 µM | Potency [2] > 46 µM | outcome [3]

COC1=C(OC)C(=O)c2ccccc2C1=O
inactive: Potency [1] > 46 µM | Potency [2] > 46 µM | outcome [3]
